What was measured:
Format in all cases: functional
[1] = biological target: Solute carrier family 2, facilitated glucose transporter member 1 (Homo sapiens) (UniProt P11166); assay: ST_JUDE_LEISH: Cytotoxicity at 2uM final concentration against transgenic Leishmania Mexicana promastigotes LmGLUT1 that are glucose transport deficient and complemented with the human glucose transporter GLUT1. Activity is measured by DNA content using SYBR green in vitro
[2] = biological target: Hexose transporter 1 (Plasmodium falciparum) (UniProt O97467); assay: ST_JUDE_LEISH: Cytotoxicity at 2uM final concentration against transgenic Leishmania Mexicana promastigotes LmPfHT that are glucose transport deficient and complemented with the Plasmodium falciparum hexose transporter. Activity is measured by DNA content using SYBR green in vitro
[3] = biological target: Glucose transporter (Leishmania mexicana) (UniProt O61059); assay: ST_JUDE_LEISH: Cytotoxicity at 2uM final concentration against transgenic Leishmania Mexicana promastigotes LmGT2 that are glucose transport deficient and complemented with the L. Mexicana glucose transporter 2. Activity is measured by DNA content using SYBR green in vitro

Chain of Solute carrier family 2, facilitated glucose transporter member 1 (Homo sapiens) (P11166 whole entry): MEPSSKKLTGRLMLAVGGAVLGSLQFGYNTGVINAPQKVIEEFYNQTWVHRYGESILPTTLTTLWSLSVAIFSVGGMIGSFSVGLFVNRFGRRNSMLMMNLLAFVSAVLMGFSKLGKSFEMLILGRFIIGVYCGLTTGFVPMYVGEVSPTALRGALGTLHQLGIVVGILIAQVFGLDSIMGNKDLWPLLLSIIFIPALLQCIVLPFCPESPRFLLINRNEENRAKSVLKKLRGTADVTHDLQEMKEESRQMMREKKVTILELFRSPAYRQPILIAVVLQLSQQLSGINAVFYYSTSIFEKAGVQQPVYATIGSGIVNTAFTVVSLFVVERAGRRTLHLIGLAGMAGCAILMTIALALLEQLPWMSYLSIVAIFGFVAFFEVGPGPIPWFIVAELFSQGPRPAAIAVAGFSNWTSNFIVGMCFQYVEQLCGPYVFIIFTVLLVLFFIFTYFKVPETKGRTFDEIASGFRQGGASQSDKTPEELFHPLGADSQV

| Structure (SMILES) | inhibition [1] [%] | inhibition [2] [%] | inhibition [3] [%] |
| --- | --- | --- | --- |
| Cc1cc(N[C@@H](Cc2ccccc2)C(=O)NC2CCCC2)nc(NCc2ccccc2C)n1 | 6.22 | 6.32 | 4.04 |
| Cc1cc(CNC(=O)c2ccc(-c3ccc(-c4nc5cc(C(F)(F)F)ccc5[nH]4)s3)cc2)on1 | 4.04 | 3.31 | 1.12 |
| COc1ccc2nccc([C@@H](O)CN3CCC(NCc4nc5cc(F)ccc5o4)CC3)c2c1 | 8.07 | 6.24 | 1.01 |
| O=C(N[C@@H](Cc1ccccc1)C(=O)NC1CCCCC1)c1ccc(O)c(-c2ccc(Cl)c(Cl)c2)c1 | -0.99 | 0.22 | -0.73 |
| CC(CO)(CO)NCc1cc2c3ccccc3c(CNC(C)(CO)CO)cc2c2ccccc12 | 5.4 | 2.65 | 2.67 |
| Fc1ccc2[nH]c(-c3cccc(-c4ccc(CN5CCN(c6ccncc6)CC5)cc4)c3)nc2c1 | 0.76 | 1.36 | 0.8 |
| CN1CCC(Oc2ccc(CN3CC[C@H](NC(=O)c4cccc(C#N)c4)C3)c3ccccc23)C1 (stereo partly drawn) | -0.8 | 1.42 | 2.12 |
| COc1ccc(NC(=O)[C@H](CC(C)C)Nc2cc(C)nc(NCCc3ccccc3OC)n2)cc1 | 1.28 | 2.79 | 0.24 |
| CCCCNC(=N)c1ccc(OCCCCCOc2ccc(C(=N)NCCCC)cc2)cc1 | 5.34 | 2.05 | -0.11 |
| NC(=O)c1cccc(CNCc2ccc(-c3cccc(-c4nc5ccccc5[nH]4)c3)cc2)c1 | 5.8 | 5.87 | 5.4 |
| O=C(/C=C/c1ccc(Cl)c(Cl)c1)NCCCCCN1CCC(NC(=O)Nc2cccc(Cl)c2Cl)CC1 | -2.33 | -0.39 | 6 |

Source: ChEMBL document CHEMBL3433997, “St. Jude Leishmania screening dataset” (2016)
